Compounds with a hit are over-represented: about 0.97% of the library has one in this group of screens.
Mtb BioA inh: BioA (M. tuberculosis) enzyme inhibition; purified M. tuberculosis BioA enzyme, plate reader; inhibition, % at 9.99 µM; 360,000 tested, 0.096% active; AID 602481; in the data active means inhibition above about 40%
FadD28 binding: inhibitors of Mycobacterium tuberculosis FadD28 bisubstrate binding. FadD28 bisubstrate probe binding, fluorescence polarization. inhibition, % at 12.5 µM. 360,000 tested, 0.22% active. AID 588549; in the data active means inhibition above about 8.5%, passing the limit was not always enough
UGM FP inh: Mtb UDP-galactopyranose mutase inhibition | purified UGM, fluorescence polarization probe displacement | inhibition, % at 10 µM | 320,000 tested, 0.06% active; in the data active means inhibition above about 10%, passing the limit was not always enough
Rv3671c protease: inhibits the M. tuberculosis serine protease Rv3671c. inhibition, % at 5.96 µM. 320,000 tested, 0.048% active; in the data active means inhibition above about 38%;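 further: extracellular domain of Rv3671c used as enzyme; 0% = enzyme with DMSO and 100% = no enzyme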
TcdB inh: inhibitors of Clostridioides difficile toxin B glycohydrolase | 350,000 tested, 0.24% active | P18177 | inhibition, % at 9.99 µM | TcdB glycohydrolase enzymatic assay, plate reader | AID 652162; in the data active means inhibition above about 10%
RecA splice inh: inhibitors of M. tuberculosis RecA intein splicing; P9WHJ3; cell-free RecA intein splicing, fluorescence; inhibition, % (concentration not given with the values); 290,000 tested, 0.75% active; AID 2221; in the data active means inhibition above about 30%;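 further: 0% = vehicle wells and 100% = reference inhibitor control wells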
Target sequence (P9WHJ3 whole entry, looked up, canonical isoform): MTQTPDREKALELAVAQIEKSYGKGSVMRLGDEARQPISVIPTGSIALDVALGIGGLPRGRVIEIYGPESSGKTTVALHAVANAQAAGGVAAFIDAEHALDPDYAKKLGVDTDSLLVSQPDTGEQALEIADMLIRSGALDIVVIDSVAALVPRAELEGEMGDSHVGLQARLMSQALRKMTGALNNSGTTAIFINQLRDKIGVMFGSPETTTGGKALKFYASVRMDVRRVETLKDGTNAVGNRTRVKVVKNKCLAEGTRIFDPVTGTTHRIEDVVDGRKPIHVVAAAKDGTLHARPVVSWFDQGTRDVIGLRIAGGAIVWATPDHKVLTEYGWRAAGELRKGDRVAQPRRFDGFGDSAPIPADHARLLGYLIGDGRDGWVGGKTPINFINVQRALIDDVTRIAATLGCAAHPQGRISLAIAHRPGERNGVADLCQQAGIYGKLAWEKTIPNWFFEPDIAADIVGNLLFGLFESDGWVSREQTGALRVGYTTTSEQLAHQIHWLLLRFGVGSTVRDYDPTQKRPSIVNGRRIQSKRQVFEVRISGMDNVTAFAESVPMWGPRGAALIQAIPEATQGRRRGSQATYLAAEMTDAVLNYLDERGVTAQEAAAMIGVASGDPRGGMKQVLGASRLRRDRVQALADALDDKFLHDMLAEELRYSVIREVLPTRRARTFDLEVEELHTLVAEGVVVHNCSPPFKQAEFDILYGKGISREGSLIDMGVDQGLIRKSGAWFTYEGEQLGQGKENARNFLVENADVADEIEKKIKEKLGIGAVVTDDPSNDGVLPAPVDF
Starred values were filed as active, the others as inactive; i = inactive; ? = inconclusive; nt = not tested or not shown.

SMILES	Mtb BioA inh	FadD28 binding	UGM FP inh	Rv3671c protease	TcdB inh	RecA splice inh
O=C(C[C@@H]1C=C[C@@H](NS(=O)(=O)c2ccccc2)[C@@H](CO)O1)N1CCc2ccccc2C1	1	nt	nt	nt	1	nt
CCOCCCn1c(SCC(=O)Nc2oc(C)c3c(C)n[nH]c(=O)c23)nc2ccccc2c1=O	-1	0	nt	nt	4	nt
CNC(=O)C[C@H]1CC[C@H]2[C@H](COc3ccc(NS(=O)(=O)c4ccccc4C)cc3C(=O)N2C)O1	0	nt	nt	nt	6	nt
COC(=O)C[C@H]1CC[C@@H](NC(=O)Nc2ccc(C(F)(F)F)cc2)[C@H](CO)O1	0	nt	nt	nt	2	nt
O=C(Nc1cccc(OC(=O)c2ccc(Br)o2)c1)c1ccccc1	-3	-3	1	10	0	43*
COc1ccc(C#Cc2ccc3c(c2)[C@]2(C(=O)N3)[C@H](c3ccc(OCCO)cc3)N3[C@H](c4ccccc4)[C@H](c4ccccc4)OC(=O)[C@H]3[C@@H]2C(=O)NC[C@H](O)c2ccccc2)cc1	-1	nt	nt	nt	0	nt
O=C(CSc1ccc(Cl)cc1)N1CCOCC1	-3	15*	2	-5	nt	3
Nc1ncnc2[nH]c(=S)[nH]c12	1	-3	nt	nt	15*	nt
CCCCOc1ccc(C2C3CN(C(=O)OCC)CC=C3C(C#N)=C(N)C2(C#N)C#N)cc1OC (stereo unspecified)	-1	-4	1	0	1	33*
COc1ccc2c3c([nH]c2c1)[C@H](CO)N(C(=O)C1CCCC1)CC31CN(S(C)(=O)=O)C1	nt	nt	nt	nt	0	nt
Cc1[nH]n(-c2ncc(-c3ccccc3)s2)c(=O)c1C(c1ccc(Br)cc1)C(C#N)C#N (stereo unspecified)	-2	?	1	9	0	7
CCCCc1[nH]c(=O)c(C#N)c2c1CCCC2	nt	-2	2	-16	nt	-1
O=C(N/N=C/c1cc(Cl)c(O)c(Cl)c1)c1cc2c(ccc3ccccc32)o1	-1	39*	3	29	0	nt
Cc1[nH]n(-c2ccccc2)c(=O)c1C(=O)Nc1ccccc1	-1	-1	-1	10	-1	4
CC(C)n1cc(/C=N/Nc2ccc(C(=O)O)cc2)c2ccccc21	0	22*	-2	0	2	0
CCCN(C)C[C@H]1Oc2cc(-c3cccc(OC)c3)ccc2S(=O)(=O)N([C@H](C)CO)C[C@H]1C	2	nt	nt	nt	0	nt
C[C@H](CO)N1C[C@H](C)[C@H](CN(C)S(=O)(=O)c2ccccc2)OCCCC[C@H](C)Oc2ccc(NC(=O)NC3CCCCC3)cc2C1=O	-1	nt	nt	nt	-1	nt
Cc1ccc(C2=NC(=O)/C(=C/c3cc(O)c(O)c(Br)c3)S2)cc1	1	8.2*	nt	nt	-2	nt
Cc1ccc(C(=O)N2N=C(c3cccc(NS(C)(=O)=O)c3)CC2c2cccs2)cc1 (stereo unspecified)	2	-2	0	-17	0	7
O=c1[nH]c2cc([N+](=O)[O-])ccc2c2ccc([N+](=O)[O-])cc12	nt	-2	nt	nt	2	nt
CCCNS(=O)(=O)c1ccc(OCC(=O)OC)cc1	0	-2	-2	0	nt	-3
C=CCOc1ccc(C=NNc2ccc(S(=O)(=O)Nc3ccccc3C(=O)O)cc2[N+](=O)[O-])cc1OC	7	32*	1	27	1	nt
Cc1[nH]n(-c2ccccc2)c(=O)c1C(=O)c1ccc([N+](=O)[O-])cc1	nt	1	3	-11	1	4
O=C(O)c1ccc2c(c1)N(Cc1cccc(F)c1)C(=O)CS2	0	0	4	-1	21*	-2
CC(C)CC(=O)N1CCN(Cc2ccc(Br)cc2)CC1	-1	-1	-4	1	11*	1
SMILES	Mtb BioA inh	FadD28 binding	UGM FP inh	Rv3671c protease	TcdB inh	RecA splice inh
CC(C)C1C(C#N)=C(N)Oc2n[nH]c(C(C)(C)C)c21 (stereo unspecified)	0	-3	0	2	nt	nt
COC(=O)c1ccc(C23CC4(C2)[C@H](CN(Cc2ccc(C(F)(F)F)cc2)[C@@H]4c2ccccc2)C3c2ccc(Cl)nc2)cc1 (stereo partly specified)	nt	nt	2	-10	12*	1
CC(=O)Nc1cc(-c2ccc(F)cc2)[nH]n1	nt	-3	0	-6	11*	2
COc1cccc(-c2ccc3c(c2)[C@@H]2[C@@H](CCN2S(=O)(=O)c2ccccc2OC)[C@@H](CO)N3)c1	nt	nt	nt	nt	1	nt
O=c1[nH]cc(N=Cc2cc([N+](=O)[O-])ccc2O)c(=O)[nH]1	nt	nt	-1	-6	nt	50*
Oc1cnn(-c2ccccc2)c1	nt	-2	1	2	nt	63*
CCS(=O)(=O)N1CC(=O)N2[C@H](C1)[C@@H](c1ccc(C#CCC3CCCC3)cc1)[C@@H]2CO	nt	nt	nt	nt	0	nt
N#Cc1ccc(-c2ccc3c(c2)[C@H]2[C@H](CCN2C(=O)c2ccc(F)cc2)[C@H](CO)N3)cc1	10	nt	nt	nt	nt	nt
COc1ccc(S(=O)(=O)N(C)C[C@@H]2OCCCC[C@@H](C)Oc3ccc(NS(=O)(=O)c4ccc(Cl)cc4)cc3C(=O)N([C@@H](C)CO)C[C@H]2C)cc1	nt	nt	nt	nt	0	nt
CC(=O)NC(Cc1ccccc1)C(=O)OCC(=O)c1ccccc1 (stereo unspecified)	0	-3	13*	-2	nt	0
COc1ccc(/C=C2\SC(=O)N(CC(=O)Nc3ccccc3O)C2=O)cc1OC	-1	?	-1	nt	0	-3
COc1ccc(C2=NN(c3ccc(C(=O)O)cc3)C(c3ccc(OC)c(OC)c3)C2)cc1 (stereo unspecified)	nt	37*	0	17	0	i
O=C(Nc1nnc(-c2ccco2)o1)C1CC1	0	-1	-3	-14	10*	-6
CC(/C=C1\SC(=S)N(NC(=O)c2cccc(O)c2)C1=O)=C\c1ccccc1	-1	-5	-3	-42	2	31*
CCOC(=O)C(=O)NNc1ccc(Cl)cc1	nt	-2	-3	2	47*	-4
O=C(NC1=C(Nc2ccc(F)cc2)C(=O)c2ccccc2C1=O)c1ccc(Cl)cc1	nt	-4	0	-53	nt	59*
NC(=S)NN=Cc1ccc(-c2ccc(S(=O)(=O)Nc3ncccn3)cc2)o1	nt	23*	nt	10	-2	nt
CCC(=O)Nc1ccc2c(c1)C(=O)N(C)[C@H]1CC[C@H](CC(=O)O)O[C@@H]1CO2	-1	nt	nt	nt	0	nt
CN(C)C(=O)N1CCN(S(=O)(=O)c2ccc3ccccc3c2)CC1	2	-2	1	-3	1	nt
CC1(C)N=C(SCC(=O)Nc2ccc(Cl)cc2)C(c2ccc(Cl)cc2)=N1	-2	-3	-1	-11	nt	44*
COc1cc(/C=C/C(=O)OCC(=O)N(C)Cc2ccccc2)ccc1O	1	-1	-2	4	11*	nt
O=C1NN=C2CCCCCCC12 (stereo unspecified)	-1	-1	nt	nt	11*	nt
COc1ccc(NC(=O)c2ccc(NC(=O)c3cccs3)cc2)cc1	-2	-2	2	-1	2	-1
CS(=O)(=O)Nc1ccc2c(c1)[C@@H]1C[C@@H](CC(=O)NCc3ccccc3)O[C@@H](CO)[C@@H]1O2	2	nt	nt	nt	0	nt
